This is a sample that favours compounds with a hit; in the whole collection about 3.5% have one here.
BoNT-F LC inh: inhibitors of Botulinum neurotoxin F light chain protease; 0.22% of 360,000 active; inhibition, % at 10 µM; Multiplex microsphere protease cleavage assay, flow cytometry; in the data active means inhibition above about 35%, passing the limit was not always enough; inconclusive means no clear call, values can overlap the other calls; further: plate controls were buffer without enzyme for full effect and enzyme alone for no effect
Autofluor counter: flagged as autofluorescent in microsphere protease counterscreen. compound autofluorescence counterscreen, microsphere flow cytometry; hits give high values. fluorescence intensity (test concentration not listed). 3.1% of 360,000 active. AID 624483; in the data active means fluorescence intensity above about 16000; inconclusive means no clear call, values can overlap the other calls
Anthrax LF inh2: anthrax lethal factor protease inhibition. P15917. multiplex microsphere protease cleavage assay, LF. inhibition, % at 10 µM. 0.12% of 360,000 active; further: plate controls were buffer without enzyme for full effect and enzyme alone for no effect
Target sequence (P15917 whole entry, looked up): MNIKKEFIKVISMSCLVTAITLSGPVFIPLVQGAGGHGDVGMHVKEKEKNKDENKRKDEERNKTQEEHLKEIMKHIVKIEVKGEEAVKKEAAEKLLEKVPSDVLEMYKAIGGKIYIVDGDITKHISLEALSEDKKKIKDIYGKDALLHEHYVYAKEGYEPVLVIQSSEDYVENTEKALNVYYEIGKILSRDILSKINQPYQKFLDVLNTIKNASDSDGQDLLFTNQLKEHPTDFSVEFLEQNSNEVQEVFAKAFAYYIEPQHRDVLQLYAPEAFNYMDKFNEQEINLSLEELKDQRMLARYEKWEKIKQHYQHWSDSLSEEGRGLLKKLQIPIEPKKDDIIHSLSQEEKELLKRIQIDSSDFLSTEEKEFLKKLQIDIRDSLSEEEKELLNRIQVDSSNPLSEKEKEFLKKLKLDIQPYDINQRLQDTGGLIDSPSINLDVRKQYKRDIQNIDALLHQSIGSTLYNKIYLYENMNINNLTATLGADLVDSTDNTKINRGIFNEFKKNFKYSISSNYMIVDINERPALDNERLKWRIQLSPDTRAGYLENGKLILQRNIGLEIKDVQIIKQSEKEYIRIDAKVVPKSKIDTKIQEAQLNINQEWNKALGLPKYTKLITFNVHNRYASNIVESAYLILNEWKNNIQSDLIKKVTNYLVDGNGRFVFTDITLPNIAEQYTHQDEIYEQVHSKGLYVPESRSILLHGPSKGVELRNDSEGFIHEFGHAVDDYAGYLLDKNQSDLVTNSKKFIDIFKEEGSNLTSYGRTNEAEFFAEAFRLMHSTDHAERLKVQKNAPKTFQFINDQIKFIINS
BoNT-A LC inh2: inhibitors of Botulinum neurotoxin A light chain protease | multiplex microsphere protease substrate cleavage, flow cytometry | inhibition, % at 10 µM | 0.17% of 360,000 active; further: plate controls were buffer without enzyme for full effect and enzyme alone for no effect
Numbers without * were called inactive. Unless noted, no stated cut-off is given here; in the data, active means inhibition above about 30%; inconclusive means no clear call, values can overlap the other calls; inactive means below that.

For Cc1cc(/C=C(/C#N)c2nc3ccccc3[nH]2)c(C)n1-c1cc(C(=O)O)cc(C(=O)O)c1 the results were BoNT-F LC inh -2.1, Autofluor counter 3938, Anthrax LF inh2 -4.9 and BoNT-A LC inh2 1.1.
Screening CCOC(=O)Cc1csc(NC(=O)NC2(C(F)(F)F)Oc3ccc(Cl)cc3O2)n1 (configuration not stated) returned BoNT-F LC inh -13.5, Autofluor counter 2650, Anthrax LF inh2 -0.8 and BoNT-A LC inh2 -0.5.
`O=C(Nc1ccon1)c1cc2c(s1)CCCC2` gave BoNT-F LC inh 4.8, Autofluor counter 22744*, Anthrax LF inh2 1.0 and BoNT-A LC inh2 inconclusive.
For CC(C)Oc1ccc(C(CC(=O)NCc2ccco2)c2ccccc2)cc1 (configuration not stated) the results were BoNT-F LC inh -3.0, Autofluor counter 16645*, Anthrax LF inh2 -0.7 and BoNT-A LC inh2 -1.4.
For O=C(Cc1ccccc1Cl)c1ccccc1 the results were BoNT-F LC inh 8.7, Autofluor counter 2877, Anthrax LF inh2 -2.1 and BoNT-A LC inh2 0.0.
`CN(CC(=O)Nc1ccccc1C(=O)N1CCCC1)S(=O)(=O)c1ccc(Br)cc1` gave BoNT-F LC inh -2.6, Autofluor counter 24180*, Anthrax LF inh2 0.5 and BoNT-A LC inh2 -1.8.
COc1cnc(-c2ccccn2)nc1Sc1cccc(Cl)c1 was read as BoNT-F LC inh -5.3, Autofluor counter 17458*, Anthrax LF inh2 -2.6 and BoNT-A LC inh2 -2.6.
COc1cc(OC)nc(C(NC(=O)C2CCN(Cc3c[nH]c4ccccc34)CC2)c2ccc(Cl)cc2)n1 (configuration not stated) was read as BoNT-F LC inh -19.9, Autofluor counter 3786, Anthrax LF inh2 -3.0 and BoNT-A LC inh2 0.2.
For Cc1occc1C(=O)NCCCCc1ccccc1 the results were BoNT-F LC inh -17.6, Autofluor counter 5138, Anthrax LF inh2 -1.2 and BoNT-A LC inh2 -1.4.
O=C(Nc1ccccc1)c1ccn[nH]1 was read as BoNT-F LC inh -2.1, Autofluor counter 2448, Anthrax LF inh2 -1.5 and BoNT-A LC inh2 -0.6.
Screening COc1cccc(C(=O)Cn2c(N3CCOCC3)nc3c2c(=O)n(C)c(=O)n3C)c1 returned BoNT-F LC inh -0.6, Autofluor counter 16198*, Anthrax LF inh2 -2.9 and BoNT-A LC inh2 -0.5.
`Cc1ccc(OCC(O)Cn2c(=N)n(CCN3CCCCC3)c3ccccc32)cc1` (configuration not stated) gave BoNT-F LC inh -6.0, Autofluor counter 24505*, Anthrax LF inh2 -4.1 and BoNT-A LC inh2 -0.7.
`Cc1cc(=O)oc2cc(OCC(=O)NCc3cccnc3)ccc12` gave BoNT-F LC inh -6.1, Autofluor counter 23262*, Anthrax LF inh2 -3.2 and BoNT-A LC inh2 -1.7.
For COc1ccc(CNC(=O)C[C@H]2C[C@H](C(=O)N3CCOCC3)[C@@]3(CCC4CCCC4)c4[nH]c5cc(CCC(=O)N(C)C)ccc5c4CCN3C2=O)cc1OC the results were BoNT-F LC inh -2.7, Autofluor counter 3626, Anthrax LF inh2 -7.3 and BoNT-A LC inh2 0.2.
`Cc1ccc(C2CC(C(F)(F)F)n3nc(C(=O)NCc4ccco4)cc3N2)cc1` (configuration not stated) gave BoNT-F LC inh -6.5, Autofluor counter 24280*, Anthrax LF inh2 -1.9 and BoNT-A LC inh2 inconclusive.
For CCOC(=O)Cc1csc(NC(=O)c2ccc(C)o2)n1 the results were BoNT-F LC inh -2.7, Autofluor counter 8273, Anthrax LF inh2 0.4 and BoNT-A LC inh2 -0.5.
`CCOc1ccc(CNC(=O)C2CCN(c3nnc(C)c4c(C)n(-c5ccc(C)cc5)nc34)CC2)cc1` gave BoNT-F LC inh 10.4, Autofluor counter 17592*, Anthrax LF inh2 5.1 and BoNT-A LC inh2 -4.9.
`CCCc1nc2c3ccccc3ccn2c1Cc1ccccc1` gave BoNT-F LC inh 0.6, Autofluor counter 4385, Anthrax LF inh2 -2.5 and BoNT-A LC inh2 -0.1.
`Clc1ccc(C(c2cccs2)N2CCNCC2)cc1` (configuration not stated) gave BoNT-F LC inh -12.1, Autofluor counter 3541, Anthrax LF inh2 -10.9 and BoNT-A LC inh2 0.0.
`CC1(C)CC(=O)C(C=NCCc2ccc(S(N)(=O)=O)cc2)=C(O)C1` gave BoNT-F LC inh -7.1, Autofluor counter 23978*, Anthrax LF inh2 -2.0 and BoNT-A LC inh2 -2.1.
For CCCCNC(=O)c1nc(-c2ccncc2)oc1-c1ccccc1 the results were BoNT-F LC inh -4.3, Autofluor counter 5892, Anthrax LF inh2 -1.3 and BoNT-A LC inh2 -0.7.
`O=C(NC(c1ccc(Cl)cc1)c1cnccn1)C1CCN(CCCc2ccccc2)CC1` (configuration not stated) gave BoNT-F LC inh -5.8, Autofluor counter 3423, Anthrax LF inh2 -4.1 and BoNT-A LC inh2 -0.1.
Screening Cn1cnnc1SCC(=O)Nc1ccc2nc(SCc3ccccc3Cl)sc2c1 returned BoNT-F LC inh -14.5, Autofluor counter 25037*, Anthrax LF inh2 -6.0 and BoNT-A LC inh2 inconclusive.
`COc1nc(Nc2cccc(C)c2)nc(N2CCCCC2)n1` gave BoNT-F LC inh -3.9, Autofluor counter 9006, Anthrax LF inh2 -11.0 and BoNT-A LC inh2 0.0.
CC(=O)Nc1ccc(C(=O)N2CCCCC2c2cc(C(=O)N3CCOCC3)no2)cc1 (configuration not stated) was read as BoNT-F LC inh 2.9, Autofluor counter 3490, Anthrax LF inh2 -11.1 and BoNT-A LC inh2 -0.9.
For Cc1ccc(N2CN=c3s/c(=C\c4ccccn4)c(=O)n3C2)cc1 the results were BoNT-F LC inh 3.7, Autofluor counter 18880*, Anthrax LF inh2 1.3 and BoNT-A LC inh2 inconclusive.
Screening O=C(CCn1nnc2ccccc21)Nc1nnc(COc2ccc(F)cc2)s1 returned BoNT-F LC inh -1.2, Autofluor counter 21872*, Anthrax LF inh2 -3.3 and BoNT-A LC inh2 inconclusive.
For Cc1ccc(Oc2ccccc2/C=N/O)cc1 the results were BoNT-F LC inh -6.1, Autofluor counter 2746, Anthrax LF inh2 -2.2 and BoNT-A LC inh2 -0.4.
`CCOC(=O)C1CCCCN1C(=O)CCc1c(C)nc2ncnn2c1C` (configuration not stated) gave BoNT-F LC inh -5.2, Autofluor counter 21476*, Anthrax LF inh2 2.0 and BoNT-A LC inh2 -5.4.
CCOC(=O)C(Oc1ccc2c(-c3ccccc3)cc(=O)oc2c1C)c1ccccc1 (configuration not stated) was read as BoNT-F LC inh -3.3, Autofluor counter 2216, Anthrax LF inh2 -1.2 and BoNT-A LC inh2 -0.4.
Screening O=C(Nc1ccccc1C(=O)Nc1ccccn1)c1ccccc1F returned BoNT-F LC inh 45.0*, Autofluor counter 4072, Anthrax LF inh2 11.4 and BoNT-A LC inh2 0.8.
Screening COc1ccc(NC(=S)NNC(=O)OC(C)(C)C)cc1OC returned BoNT-F LC inh -3.8, Autofluor counter 24133*, Anthrax LF inh2 -2.8 and BoNT-A LC inh2 inconclusive.
For Cc1ccc(Oc2cc(C)nc(-c3ccccc3O)n2)cc1 the results were BoNT-F LC inh -8.2, Autofluor counter 2993, Anthrax LF inh2 0.9 and BoNT-A LC inh2 -0.5.
`CCOc1ccccc1OCC(=O)Nc1ccc(S(=O)(=O)Nc2nc(C)cc(C)n2)cc1` gave BoNT-F LC inh -2.6, Autofluor counter 20817*, Anthrax LF inh2 -1.8 and BoNT-A LC inh2 -1.5.
Screening CCOC(=O)N1CCC(NC(=O)CCc2c(C)nc3c(c(C)nn3C(C)(C)C)c2C)CC1 returned BoNT-F LC inh 4.2, Autofluor counter 21418*, Anthrax LF inh2 1.1 and BoNT-A LC inh2 4.3.

Assay outcomes from PubChem.
